# High-throughput results as filed in PubChem BioAssay.
# D2 antagonist = HTS Assay for Allosteric Antagonists of the Human D2 Dopamine Receptor: Primary Screen for Antagonists. D(2) dopamine receptor (Homo sapiens), P14416. HEK293 TREx D2 cells, calcium flux, dopamine EC80. inhibition, % at 10 µM. actives 2% (n = 340,000); in the data active means inhibition above about 30%; inactive means below that, where a call was filed
# Target sequence (P14416 whole entry, looked up): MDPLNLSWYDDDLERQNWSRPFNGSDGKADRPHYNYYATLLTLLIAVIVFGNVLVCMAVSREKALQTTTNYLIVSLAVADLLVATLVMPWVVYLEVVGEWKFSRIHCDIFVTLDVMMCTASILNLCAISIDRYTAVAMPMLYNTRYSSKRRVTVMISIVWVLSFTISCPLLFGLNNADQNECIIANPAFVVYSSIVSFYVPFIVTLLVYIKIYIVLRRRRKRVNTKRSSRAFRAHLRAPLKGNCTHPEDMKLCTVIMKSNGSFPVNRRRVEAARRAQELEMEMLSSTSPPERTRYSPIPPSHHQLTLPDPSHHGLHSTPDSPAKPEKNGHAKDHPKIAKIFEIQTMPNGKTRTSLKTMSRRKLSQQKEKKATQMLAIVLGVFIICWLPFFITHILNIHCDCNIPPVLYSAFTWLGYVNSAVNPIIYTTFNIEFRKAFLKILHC
#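 Tetracycline-induced HEK293 TREx cells expressing D2 receptor forced-coupled to calcium signalling, loaded with no-wash calcium dye. Compounds added and calcium flux read 180 s, then dopamine added at EC80 and read a further 180 s.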
# D2 ag-1 = Beta-Arrestin HTS for Positive Allosteric Modulators of the Human D2 Dopamine Receptor: Agonists. D(2) dopamine receptor (Homo sapiens), P14416. DiscoveRx PathHunter D2 beta-arrestin, luminescence, 90 min; 100% = 57 uM dopamine signal. activation, % (test concentration not listed). actives 0.084% (n = 360,000); in the data active means activation above about 40%
#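 DiscoveRx PathHunter D2 beta-arrestin cells (2,100/well) attached overnight, then compound-stimulated 90 min at 37 C in HBSS/10 mM HEPES/0.1% Tween-20 buffer; beta-galactosidase complementation read by luminescence after 1 h at ambient temperature. Dopamine 57 uM final (EC100) as control.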
# D2 PAM-1 = HTS Assay for Positive Allosteric Modulators of the Human D2 Dopamine Receptor: Primary Screen for Potentiators. D(2) dopamine receptor (Homo sapiens), P14416. HEK293 T-REx D2, calcium flux, EC20 dopamine potentiation. potentiation, % at 10 µM. actives 0.34% (n = 340,000). AID 485347, 2010;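 active means potentiation over 3 SD above the plate norm, cut at about 30% in these data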
#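 Tetracycline-induced HEK293 T-REx cells force-coupled to calcium signalling expressed D2; compounds were pin-added after a 10 s baseline, read kinetically 180 s, then an EC20 dopamine challenge followed with a further 180 s calcium read.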
# D2 ag-2 = HTS Assay for Allosteric Agonists of the Human D2 Dopamine Receptor: Primary Screen for Agonists; activation, % at 2 µM; HEK293 T-REx D2 cells, calcium flux agonist mode; AID 485358, 2010; actives 0.53% (n = 340,000);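 active means activation over 3 SD above normal in the single-dose calcium agonist read, cut at about 30% in these data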
#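 Calcium-flux readout, 1 cycle/sec over 180 s following compound pin transfer, in inducible HEK293 Trex D2 cells (force-coupled); dopamine controls included. Positive calcium responses during this window marked compounds as potential agonists.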
# D2 PAM-2 = Beta-Arrestin HTS for Positive Allosteric Modulators of the Human D2 Dopamine Receptor: Potentiators. D(2) dopamine receptor (Homo sapiens), P14416. DiscoveRx D2 beta-arrestin cells, luminescence, 90 min; 100% = 57 uM dopamine signal. potentiation, % (concentration not given with the values). actives 0.23% (n = 360,000). AID 624464, 2012; in the data active means potentiation above about 50%
#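 PathHunter beta-arrestin assay in DiscoveRx D2 cells. Compounds were added with an EC20 of dopamine (50 nM final) for 90 min at 37 deg C. Luminescence was read 1 h after detection reagent, with 57 uM dopamine as the EC100 control.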
# Hits are given with their value; n = inactive; u = inconclusive; x = no result shown. The list is not random: actives were taken first. Their share in the collection is about 2.4%.
SMILES,D2 antagonist,D2 ag-1,D2 PAM-1,D2 ag-2,D2 PAM-2
COc1cc(CN(C(=O)c2ccccc2[N+](=O)[O-])c2ccccn2)cc(OC)c1OC,x,x,n,n,x
Cc1nc2nc(SCC(=O)NC3CCC(C)CC3)nn2c(C)c1Cc1ccccc1 (stereo not given),x,x,n,n,x
OCCC1CN(Cc2cc(F)ccc2F)CCN1CCCc1ccccc1 (stereo not given),83,n,n,n,n
CCOC(=O)C1CCCCN1C(=O)c1ccc2nc(Cc3ccc(OC)cc3)oc2c1 (stereo not given),n,u,31,n,n
CCCCCNC(=O)C1CC=CCC1C(=O)O (stereo not given),36,n,n,n,n
O=C(Nc1nnc(-c2ccccc2)o1)c1nc2ccccc2s1,n,n,n,43.9,n
O=C(COC(=O)c1ccc(S(=O)(=O)NCc2ccco2)cc1)NCc1ccc(F)cc1,n,n,64,n,n
CC1(C)CC(=O)C(C(C2=C(O)CC(C)(C)CC2=O)c2ccc([N+](=O)[O-])cc2)C(=O)C1 (stereo not given),33,n,n,n,n
O=C(Nc1nnc(SCc2cc(=O)n3cc(Cl)ccc3n2)s1)c1cccc(F)c1,x,x,n,n,x
O=C(c1ccc(C(=O)N2CCCCCC2)cc1)N1CCCCCC1,n,n,31.5,n,n
CCCc1nnc2n1N=C(c1ccc(OC)c(OC)c1)CS2,n,n,89.1,n,n
c1ccc(OCCN2CCN(C(c3ccccc3)c3ccccc3)CC2)cc1,46,n,n,n,n
COc1cc(OC)cc(C(=O)NC2CCN(CCCOc3ccccc3)CC2)c1,47,n,n,n,n
COC(=O)Nc1cc([N+](=O)[O-])ccc1OC,n,n,n,n,n
O=C1N=C(N2CCOCC2)S/C1=C\c1cccs1,n,n,n,n,n
O=C(Cc1ccc(Cl)cc1)Nc1ccc2oc(=O)ccc2c1,n,n,n,n,n
O=C(CC1SC(=Nc2ccc(O)cc2)NC1=O)Nc1ccccc1 (stereo not given),n,n,n,n,n
CCOC(=O)N1CCN(C(=O)c2ccc(Cn3c(=S)[nH]c4cc(OCC)c(OCC)cc4c3=O)cc2)CC1,n,n,n,n,n
COc1ccccc1NC(=O)c1nnn(CC(=O)Nc2ccccc2)c1N,n,n,n,n,n
COc1ccc(C(C)=O)c(OC(=O)c2ccc(OC)c(OC)c2)c1,n,n,36,n,n
CCSc1nnc2ccc(-c3ccc(C)cc3)nn12,n,n,n,n,n
COCC(C)n1c(C)cc(C(=O)COC(=O)/C=C/c2cccc(F)c2)c1C (stereo not given),n,n,53.1,n,n
Cc1cc(=O)[nH]c(SCC(=O)Nc2ccc(F)cc2)c1C#N,n,n,n,n,n
COc1ccc(OC)c(NC(=O)C2(C)CCN2Cc2ccccc2Cl)c1 (stereo not given),x,n,x,x,n
COCCCNc1oc(/C=C/c2cc(OC)c(OC)c(OC)c2)nc1C#N,x,x,n,n,x
SMILES,D2 antagonist,D2 ag-1,D2 PAM-1,D2 ag-2,D2 PAM-2
Cc1cc(=O)n(CC(C)O)c(O)c1C#N (stereo not given),n,n,n,n,61.8
COc1ccc(N2CCN(c3nc(Nc4ccc(F)cc4)nc(OC)n3)CC2)cc1,n,x,33.2,n,x
Cc1cccc(NC2=C/C(=N/S(=O)(=O)c3cccs3)c3ccccc3C2=O)c1,n,u,n,n,96
COc1ccccc1NC(=O)c1nnn(CC(=O)Nc2cccc(SC)c2)c1N,n,n,35.4,n,n
COc1ccc(-c2nc(CN3CCN(c4ccccc4OC)CC3)c(C)o2)cc1,98.5,n,n,n,n
CCOc1ccccc1N1CCN(Cc2cn[nH]c2-c2ccc(F)cc2)CC1,81,n,n,n,n
CCOC(=O)CCC(=O)c1c(C)oc2ccc(OC)cc12,n,n,30,n,n
COc1ccc(CN2CCN(Cc3cccc(Oc4ccccc4)c3)CC2)c(OC)c1OC,34,n,n,n,n
COc1ccc(-n2nc([N+](=O)[O-])c(=NCCc3ccc(OC)c(OC)c3)n2O)cc1,n,u,n,n,136.8
O=C(CSc1ccc(-c2ccccc2)nn1)Nc1ccc2c(c1)OCCO2,32,n,n,n,n
CC(=O)c1cccc(NC(=O)Nc2sc3nc4n(c(=O)c3c2C)CCC(C)CC4)c1 (stereo not given),x,x,n,n,x
O=C(CCC1N=C2c3ccccc3N=C(SCc3cccc(F)c3)N2C1=O)NCc1cccs1 (stereo not given),x,x,n,n,x
CCCCNC(=O)c1ccc2c(c1)NC(=O)C(CS(=O)(=O)Cc1cccc(C)c1)N2 (stereo not given),x,x,n,n,x
CCc1ccccc1NC(=O)Nc1nnc(N(CC)c2ccccc2)s1,x,x,n,x,x
Cc1ccc(Nc2cc(C)c(C#N)c3nc4ccccc4n23)cc1Cl,x,x,n,n,x
COCC1CCCN(Cc2cn(-c3ccccc3F)nc2-c2cc(C)sc2C)C1 (stereo not given),41.0,n,n,n,n
COC(=O)c1ccccc1NC(=O)c1cc2cc(C)ccc2n1C,x,x,n,x,x
CC1=C(C)/C(=N\OS(=O)(=O)c2ccc(C)cc2)C=CC1=O,x,48,n,x,67
COc1ccc(C(=O)NCc2cn3ccsc3n2)cc1OC,n,n,33,n,n
CC(=O)N(C(C)=O)c1nc2nc(C)cc(C)n2n1,102.1,n,n,n,n
c1ccc(CN2CCC3(CCCc4ccccc43)CC2)cc1,43,n,n,n,n
Cc1ccc(NC(=O)c2ccc([N+](=O)[O-])o2)c(C)c1,33,u,n,n,n
O=C(CN1CCN(c2ccc(F)cc2)CC1)N1N=CCC1c1ccccc1 (stereo not given),36,n,n,n,n
COc1cc2cc(C(c3nnnn3C3CCCC3)N3CCc4ccccc43)c(=O)[nH]c2cc1OC (stereo not given),n,n,n,n,n
Cc1cccc(C)c1-n1ncc(C(=O)N2CCN(c3ccccn3)CC2)c1C1CCN(C(=O)OC(C)(C)C)CC1,x,x,n,n,x
CC/C(=N\NC(N)=O)c1ccc(OC)c(OC)c1,38.5,n,n,n,n
COc1ccc([N+](=O)[O-])cc1/C=N/NC(=O)/C(=C\c1cccs1)NC(=O)c1ccccc1,42.8,n,n,n,n
COc1ccc(Br)cc1CN1CCCC(C(=O)N2CCCCCC2)C1 (stereo not given),32.4,n,n,n,n
CN(CC(=O)NNC(=O)CNC(=O)c1ccccc1F)S(=O)(=O)c1ccc(Cl)cc1,n,n,n,n,n
O=C(CNC(=O)c1ccccc1Cl)OCc1cc(=O)n2nc(C3CC3)sc2n1,x,x,n,n,x
